# Assay results published in PubChem BioAssay.
# Unmarked numbers belong to inactive results. For some of these results: Measured potencies and affinities stand elsewhere. Calls of active or inactive are those of the source. Unless noted, no rule for the calls is given here.
# Columns and labels:
# [1] = antimalarial activity against Dd2 strain (AID 2302;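 active = growth inhibition above 50% at the single 2 µM test dose, taken to imply half-maximal potency below 2 µM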;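 also: 0% = DMSO untreated growth and 100% = chloroquine plus artemisinin killed control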); settings: P. falciparum Dd2 in RBCs, LDH growth readout, 72 h; at 2 µM; active compounds read high
# [2] = HepG2 cytotoxicity, primary screen, cytotoxicity control for P. falciparum antimalarial project, cell-based, ATP luminescence (AID 2303;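 active = inhibition above 50%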;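 also: 0% = DMSO wells and 100% = digitonin-killed cells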); settings: HepG2 viability, 24-48 h, at 10 µM, active compounds read high
# [3] = molecular target: L-lactate dehydrogenase (Plasmodium falciparum (isolate CDC / Honduras)) (UniProt Q27743); assay: PfLDH activity inhibition – cell lysate, 3D7 strain, counter-screen for P. falciparum growth inhibition project (AID 2304);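 also: 0% = vehicle and 100% = reference inhibitor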; settings: P. falciparum 3D7 crude extract, LDH APAD/NBT absorbance; at 2 µM; active compounds read high
# [4] = inhibition of 3D7 malaria parasite growth – strain 3D7 (AID 2306);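 also: 0% = DMSO wells and 100% = chloroquine plus artemisinin control wells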; settings: P. falciparum 3D7 erythrocytic growth, LDH absorbance, 72 h; at 2 µM; active compounds read high
# [5] = molecular target: Calcium-dependent protein kinase 1 (Plasmodium falciparum (isolate 3D7)) (UniProt P62344); assay: PfCDPK1 kinase inhibitors, biochemical, TCAMS library (AID 1159585; cut-off not given, nearly all actives have IC50 up to about 0.98 µM;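 also: inhibitors leave more ATP so luminescence rises with inhibition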); settings: recombinant PfCDPK1, Kinase-Glo ATP depletion luminescence
# [6] = molecular target: Plasmodium falciparum protein kinase 6 (PK6, PF3D7_1337100) (UniProt Q8IDW1); assay: PfPK6 kinase inhibitors, biochemical, TCAMS library (AID 1159586); settings: recombinant PfPK6, Kinase-Glo ATP depletion luminescence
# [7] = molecular target: Protein kinase 7 (PK7), Plasmodium falciparum 3D7 (PF3D7_0213400) (UniProt Q7YTF7); assay: inhibition of Plasmodium PK7 catalytic activity – biochemical, TCAMS antimalarial set, Kinase-Glo luminescence (AID 1159587); settings: recombinant PfPK7, Kinase-Glo ATP depletion luminescence
# [8] = molecular target: Calcium-dependent protein kinase 4 (Plasmodium falciparum (isolate 3D7)) (UniProt Q8IBS5); assay: PfCDPK4 kinase inhibitors, biochemical, TCAMS library (AID 1159588; cut-off not given, nearly all actives have IC50 up to about 0.91 µM); settings: recombinant PfCDPK4, Kinase-Glo ATP depletion luminescence
# Chain of Calcium-dependent protein kinase 4 (Plasmodium falciparum (isolate 3D7)) (Q8IBS5 whole entry, looked up): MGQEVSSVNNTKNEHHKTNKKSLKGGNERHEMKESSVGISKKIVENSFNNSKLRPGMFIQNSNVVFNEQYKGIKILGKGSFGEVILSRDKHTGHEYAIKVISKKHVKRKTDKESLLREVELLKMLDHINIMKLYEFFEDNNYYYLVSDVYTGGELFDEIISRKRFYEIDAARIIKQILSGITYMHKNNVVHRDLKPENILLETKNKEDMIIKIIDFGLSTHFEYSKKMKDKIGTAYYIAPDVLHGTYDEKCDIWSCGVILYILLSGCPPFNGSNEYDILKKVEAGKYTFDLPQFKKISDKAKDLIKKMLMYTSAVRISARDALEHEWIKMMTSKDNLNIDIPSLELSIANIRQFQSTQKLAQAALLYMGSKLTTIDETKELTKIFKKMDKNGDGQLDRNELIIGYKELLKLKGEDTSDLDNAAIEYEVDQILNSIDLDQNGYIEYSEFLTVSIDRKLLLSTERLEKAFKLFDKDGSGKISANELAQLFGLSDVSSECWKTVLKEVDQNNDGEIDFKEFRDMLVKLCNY
# Chain of Protein kinase 7 (PK7), Plasmodium falciparum 3D7 (PF3D7_0213400) (Q7YTF7 1-343): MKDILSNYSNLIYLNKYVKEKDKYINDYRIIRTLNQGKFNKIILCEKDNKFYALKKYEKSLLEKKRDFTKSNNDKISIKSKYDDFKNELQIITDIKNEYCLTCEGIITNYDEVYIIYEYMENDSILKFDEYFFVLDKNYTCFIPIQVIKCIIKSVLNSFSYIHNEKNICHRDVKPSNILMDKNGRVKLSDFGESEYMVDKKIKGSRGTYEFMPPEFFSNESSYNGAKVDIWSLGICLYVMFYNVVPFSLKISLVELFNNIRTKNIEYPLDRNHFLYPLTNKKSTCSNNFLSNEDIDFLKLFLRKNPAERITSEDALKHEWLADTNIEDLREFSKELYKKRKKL
# Chain of Plasmodium falciparum protein kinase 6 (PK6, PF3D7_1337100) (Q8IDW1 1-305): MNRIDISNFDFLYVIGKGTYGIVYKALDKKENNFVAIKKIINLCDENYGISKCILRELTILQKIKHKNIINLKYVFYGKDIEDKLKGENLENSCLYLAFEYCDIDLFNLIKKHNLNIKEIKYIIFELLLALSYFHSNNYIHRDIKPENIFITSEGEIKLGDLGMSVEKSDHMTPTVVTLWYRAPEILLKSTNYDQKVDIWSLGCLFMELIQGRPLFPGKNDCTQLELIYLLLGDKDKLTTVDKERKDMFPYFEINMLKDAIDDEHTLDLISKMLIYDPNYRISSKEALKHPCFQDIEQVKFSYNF
# Chain of Calcium-dependent protein kinase 1 (Plasmodium falciparum (isolate 3D7)) (P62344 whole entry, looked up): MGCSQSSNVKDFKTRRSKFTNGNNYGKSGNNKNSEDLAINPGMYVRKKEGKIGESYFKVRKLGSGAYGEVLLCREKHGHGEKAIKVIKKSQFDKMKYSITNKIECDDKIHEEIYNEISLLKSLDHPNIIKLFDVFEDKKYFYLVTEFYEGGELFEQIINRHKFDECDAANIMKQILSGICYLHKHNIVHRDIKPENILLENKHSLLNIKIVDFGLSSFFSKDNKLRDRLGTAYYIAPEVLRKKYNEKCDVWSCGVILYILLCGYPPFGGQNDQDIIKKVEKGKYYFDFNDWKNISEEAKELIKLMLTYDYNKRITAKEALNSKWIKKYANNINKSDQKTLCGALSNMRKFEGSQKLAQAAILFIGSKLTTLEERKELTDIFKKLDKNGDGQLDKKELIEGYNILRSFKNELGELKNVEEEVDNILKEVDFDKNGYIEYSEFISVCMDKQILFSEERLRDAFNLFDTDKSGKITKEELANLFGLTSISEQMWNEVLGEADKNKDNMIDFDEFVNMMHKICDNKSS
# Chain of L-lactate dehydrogenase (Plasmodium falciparum (isolate CDC / Honduras)) (Q27743 whole entry, looked up): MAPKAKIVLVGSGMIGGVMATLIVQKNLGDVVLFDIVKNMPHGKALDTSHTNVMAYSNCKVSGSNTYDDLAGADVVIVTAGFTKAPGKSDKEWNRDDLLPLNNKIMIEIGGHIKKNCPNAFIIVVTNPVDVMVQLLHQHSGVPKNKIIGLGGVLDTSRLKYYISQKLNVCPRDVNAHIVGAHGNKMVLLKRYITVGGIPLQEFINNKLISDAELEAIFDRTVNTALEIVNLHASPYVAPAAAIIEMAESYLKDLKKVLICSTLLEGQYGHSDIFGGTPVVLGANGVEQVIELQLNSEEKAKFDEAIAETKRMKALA
SMILES,growth inhibition [1],inhibition [2],inhibition [3] [%],growth inhibition [4],outcome [5],outcome [6],outcome [7],outcome [8]
O=C(/C=C/c1ccc(Cl)cc1)NCCCCCN1CCC(C(=O)Nc2cccc(Cl)c2)CC1,-6%,22%,-8,97% (active),inactive,inactive,inactive,inactive
CCn1cnc2c(N3CCCCS3(=O)=O)cc(C(=O)N[C@@H](Cc3ccccc3)[C@H](O)CNC3CCOCC3)cc21,87% (active),7%,6,99% (active),inactive,inactive,inactive,inactive
Cc1cc2nc(-c3ccc(OCC(=O)NCc4ccc(C(C)(C)C)cc4)cc3)[nH]c2cc1C,0%,11%,2,94% (active),inactive,inactive,inactive,inactive
C[C@H](Cc1ccc(OCCNC[C@H](O)c2cccc(Cl)c2)cc1)NC[C@H](O)c1ccc(Cl)c(Cl)c1,64% (active),69% (active),4,83% (active),inactive,inactive,inactive,inactive
Cc1cc(-c2nc3ccc(C(=N)N)cc3[nH]2)c(C)cc1-c1nc2ccc(C(=N)N)cc2[nH]1,97% (active),0%,-1,96% (active),inactive,inactive,inactive,inactive
O=C(Nc1ccsc1)Nc1cccc(-c2ccc(-c3nc4ccc(C(F)(F)F)cc4[nH]3)cc2)c1,36%,45%,-2,99% (active),inactive,inactive,inactive,inactive
O=C(C1CC1)N1c2ccccc2CCc2ccccc21,57% (active),40%,1,98% (active),inactive,inactive,inactive,inactive
CCCCCC(=O)NCC(NCCCNc1cc(=O)c2ccccc2[nH]1)c1cc(Br)cc(Br)c1 (centres undefined),66% (active),-1%,-8,96% (active),inactive,inactive,inactive,inactive
COc1cc(C)nc2ccc(NC(=O)c3ccc(C(=O)Nc4ccc5nc(C)cc(OC)c5c4)cc3)cc12,72% (active),27%,-5,96% (active),inactive,inactive,inactive,inactive
N#Cc1ccnc(-c2ccc(CNC3CCN(CC4Cn5c(=O)ccc6ccc(F)c4c65)CC3)cc2)c1 (centres undefined),41%,24%,2,88% (active),inactive,inactive,inactive,inactive
COCCCNC(=O)[C@H]1CNCCN1C(=O)c1ccccc1,95% (active),53% (active),-2,97% (active),inactive,inactive,inactive,inactive
Cc1ccc(Cn2nc(N3CCNCC3)ccc2=O)cc1NC(=O)Nc1ccc(-c2ccccc2)cc1,20%,46%,-1,94% (active),inactive,inactive,inactive,inactive
CCCCNCc1ccc(-c2nc(CN(Cc3ccc(Cl)c(Cl)c3)S(=O)(=O)c3ccc(NC(C)=O)cc3)cs2)cc1,20%,30%,5,96% (active),inactive,inactive,inactive,inactive
O=C(O[C@H]1CN[C@H](C#Cc2cc3c(Nc4ccc(OCc5cccc(F)c5)c(Cl)c4)ncnc3s2)C1)N1CCCC1,67% (active),11%,-7,99% (active),inactive,inactive,inactive,inactive
COc1cc2c(OC)cccc2cc1CNCCCCCCNCc1cc2cccc(OC)c2cc1OC,7%,59% (active),1,95% (active),inactive,inactive,inactive,inactive
CCOc1cc(CC)ccc1C1CCN(CCN2CCC(NC(=O)c3ccc(-c4ccc(C#N)cc4)cc3)CC2)CC1,71% (active),32%,6,100% (active),inactive,inactive,inactive,inactive
COc1cc2nc(NCCn3ccnc3C)nc(NCCc3ccccc3)c2cc1OC,0%,21%,-6,99% (active),inactive,inactive,inactive,inactive
CCCCC([C@@H](Cc1ccc2ccccc2c1)C(=O)N[C@H](C(=O)NC)C(C)(C)C)N(O)C=O (some centres undefined),97% (active),-6%,5,100% (active),inactive,inactive,inactive,inactive
CCOC(=O)c1cc(C(=O)NCCCCN2CCC(c3ccc(CC)cc3OCC)CC2)ccc1-c1ccc(C(F)(F)F)cc1,71% (active),74% (active),-1,99% (active),inactive,inactive,inactive,inactive

SMILES,growth inhibition [1],inhibition [2],inhibition [3] [%],growth inhibition [4],outcome [5],outcome [6],outcome [7],outcome [8]
COc1ccc(CNCc2ccc(-c3ccc(-c4nc5ccc(C(F)(F)F)cc5[nH]4)cc3)cc2)cc1,99% (active),75% (active),7,102% (active),inactive,inactive,inactive,inactive
CCN1CCN(Cc2ccc(NC(=O)c3cc4ccc5cccnc5c4[nH]3)cc2)CC1,97% (active),-3%,-3,100% (active),inactive,inactive,inactive,inactive
CCCCCCCCN1CCCN(C(=O)c2cccc(NC(=O)Nc3ccc4ccccc4c3)c2)CC1,39%,39%,1,97% (active),inactive,inactive,inactive,inactive
COc1ccc(C(=O)COc2cccc(/C=C/C(=O)O)c2)cc1OC,28%,44%,3,84% (active),inactive,inactive,inactive,inactive
O=C(Nc1cccc(C(F)(F)F)c1)Nc1cc(F)c(F)cc1Cl,98% (active),-1%,5,83% (active),inactive,inactive,inactive,inactive
Cc1nc2c(Nc3nc(-c4ccncc4)cs3)ncnc2n1-c1ccccc1Cl,96% (active),14%,0,97% (active),inactive,inactive,inactive,inactive
Cc1cccc(C(=O)NC(NC(=S)Nc2ccc([N+](=O)[O-])cc2)C(Cl)(Cl)Cl)c1 (centres undefined),66% (active),14%,-2,96% (active),inactive,inactive,inactive,inactive
CCN(CC)CCN(Cc1ccc(-c2ccc(C(F)(F)F)cc2)cc1)C(=O)CN1C(CCc2cccc(F)c2F)=NS(=O)(=O)c2ccccc21,49%,36%,-1,101% (active),inactive,inactive,inactive,inactive
Cc1ccc(NS(=O)(=O)c2ccc(-c3ccccc3)cc2)c(Cn2cnc(N3CCCNCC3)cc2=O)c1,33%,10%,4,87% (active),inactive,inactive,inactive,inactive
O=C(Nc1cccc(-c2ccc(CN3CCCC3)cc2)c1)c1ccc(Cl)cc1,47%,29%,-1,100% (active),inactive,inactive,inactive,inactive
N#CC1(c2ccccc2)CCN(c2nc(NCCCN3CCCC3=O)nc(N3CCCC4CCCCC43)n2)CC1 (centres undefined),92% (active),-2%,3,95% (active),inactive,inactive,inactive,inactive
C[C@@H]1CCC[C@H](C)N1C[C@@H](O)CNS(=O)(=O)c1cccc(C(F)(F)F)c1,2%,4%,-4,99% (active),inactive,inactive,inactive,inactive
NC1CCN(c2nc(NCCCc3ccc(O)cc3)nc(NCc3ccccc3-c3ccc(C(F)(F)F)cc3)n2)CC1,88% (active),15%,1,101% (active),inactive,inactive,inactive,inactive
NCC1CCCN1Cc1ccc(-c2ccc(-c3nc4ccc(C(F)(F)F)cc4[nH]3)s2)cc1 (centres undefined),97% (active),31%,-3,102% (active),inactive,inactive,inactive,inactive
CC1(C)C(=O)Nc2ccc3c(c21)CC1SC(=O)NN=C31 (centres undefined),92% (active),6%,-1,96% (active),inactive,inactive,inactive,inactive
CCc1ccc(C2CCN(CCCCNC(=O)c3ccc(-c4ccc(Cl)cc4)cc3)CC2)c(O)c1,99% (active),48%,2,101% (active),inactive,inactive,inactive,inactive
Cc1cc(NC2CCN(CC3CCCCC3)C2)nc(Nc2ccc(Cl)cc2)n1 (centres undefined),83% (active),26%,-2,98% (active),inactive,inactive,inactive,inactive
O=C(Nc1cccc(F)c1)N1CCC(NS(=O)(=O)c2ccc(Br)cc2)CC1,23%,4%,-1,93% (active),inactive,inactive,inactive,inactive
Cc1cc(-c2ccc(Cl)cc2)c2c(N)c(C(=O)Nc3ccc(F)cc3)sc2n1,87% (active),12%,0,97% (active),inactive,inactive,inactive,inactive
